Results as given in PubChem BioAssay AID2283260 (EPA ToxCast).
Results filed as inconclusive are left out. Calls of active or inactive are those of the source. The calls were made as follows: active = hit-call score of the fitted dose curve at least 0.9, where 1 is the maximum; inconclusive = response in the unintended direction; inactive = score below 0.9.

target: human Complement Component 5, Anaphylatoxin Receptor (C5a), C5AR1 (gene 728) (UniProt P21730); assay: NVS_GPCR_hC5a: NovaScreen (NVS) G Protein-Coupled Receptor Assay for human Complement Component 5, Anaphylatoxin Receptor (C5a)
Method: NVS_GPCR_hC5a is a biochemical, single-readout assay that uses extracted gene-proteins from U937 in a cell-free assay. Measurements were taken 2 hours after chemical dosing in a 96-well plate.NVS_GPCR_hC5a is one of one assay component(s) measured or calculated from the NVS_GPCR_hC5a assay. It is designed to make measurements of radioligand binding, a form of binding reporter, as detected with scintillation counting signals by Filter-based radiodetection technology.Data from the assay component NVS_GPCR_hC5a was analyzed into 1 assay endpoint. This assay endpoint, NVS_GPCR_hC5a, was analyzed in the positive analysis fitting direction relative to DMSO as the negative control and baseline of activity. Using a type of binding reporter, loss-of-signal activity can be used to understand changes in the binding as they relate to the gene C5AR1. Furthermore, this assay endpoint can be referred to as a primary readout, because the performed assay has only produced 1 assay endpoint. To generalize the intended target to other relatable targets, this assay endpoint is annotated to the gpcr intended target family, where the subfamily is rhodopsin-like receptor.
Binding assays used specific radioligands (tritiated, iodinated) with non-radioactive competitive displacement ligands in agonist or antagonist protocols (as indicated) and various reference compounds and inhibitors to titrate specific binding to receptors and transporters. Most enzyme assays (CYPs, kinases, phosphatases, proteases, HDACs) used recombinant protein and specific substrates (fluorescence mostly, some colorimetric and radioactive) and inhibitors, followed by a biochemical separation of substrate and product. All assays for the biochemical HTS were initially run in duplicate at a single concentration (10 uM for CYP450 assays and 25 uM for all others). Assay-chemical combinations meeting a pre-defined threshold (e.g., 30% inhibition and other criteria defined below) were then run in singleton concentration-response format with maximum concentration of 20 uM for CYPs and 50 uM for all others. Each assay was run with positive and negative controls, and concurrent controls on every plate. The follow-up (secondary) screen tested active chemical-pairs in concentration series, as well as a few additional assays not tested in the primary screen, some selected negative inactives, and several cases re-run in the concentration series for confirmatory purposes.

Chain of human Complement Component 5, Anaphylatoxin Receptor (C5a), C5AR1 (gene 728) (P21730 whole entry, looked up): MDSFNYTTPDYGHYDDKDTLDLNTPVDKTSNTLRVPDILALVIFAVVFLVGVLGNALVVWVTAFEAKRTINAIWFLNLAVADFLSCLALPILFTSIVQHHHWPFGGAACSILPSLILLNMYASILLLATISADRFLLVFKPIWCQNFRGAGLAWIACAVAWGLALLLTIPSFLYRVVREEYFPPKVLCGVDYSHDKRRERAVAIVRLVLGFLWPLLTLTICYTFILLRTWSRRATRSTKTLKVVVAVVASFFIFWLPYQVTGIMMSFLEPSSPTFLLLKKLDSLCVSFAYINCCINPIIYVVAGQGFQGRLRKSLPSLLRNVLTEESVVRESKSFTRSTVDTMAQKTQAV

Structure (SMILES) | outcome | AC50
CCC[CH2][Sn]([Cl])([CH2]CCC)[CH2]CCC | inactive | –
CCOC(=O)O[C@H](C)OC(=O)c1ccc2c(c1)cc(C(=O)NC1CCN(C(C)C)CC1)n2Cc1cc(-c2ccc(Cl)s2)on1 | – | 39.6 µM (active)
C#CCOS(=O)OC1CCCCC1Oc1ccc(C(C)(C)C)cc1 (centres undefined) | inactive | –
CCCCCCCCCC[N+](C)(C)CCCCCCCCCC | – | 42.3 µM (active)
Oc1ccc(C(c2ccc(O)cc2)C(Cl)(Cl)Cl)cc1 | inactive | –
CCC(C)(C)C(=O)OC1=C(c2ccc(Cl)cc2Cl)C(=O)OC12CCCCC2 | inactive | –
CCCCCCCCCC | inactive | –
COc1cc(OC)nc(NC(=O)NS(=O)(=O)c2ncccc2OCC(F)(F)F)n1 | inactive | –
COC(=O)c1c(C(F)F)nc(C(F)(F)F)c(C2=NCCS2)c1CC(C)C | inactive | –
CCOC(=O)NCCOc1ccc(Oc2ccccc2)cc1 | inactive | –
C=CCc1cc(S(=O)(=O)c2ccc(O)c(CC=C)c2)ccc1O | inactive | –
CC1(C)C(C=C(Cl)Cl)C1C(=O)OC(C#N)c1cccc(Oc2ccccc2)c1 (centres undefined) | inactive | –
[Cl-].[Cl-].[Hg+2] | – | 25 µM (active)
COc1ccc(C(c2ccc(OC)cc2)C(Cl)(Cl)Cl)cc1 | inactive | –
